# Measured values from PubChem BioAssay (NCATS).
# Records with an inconclusive call do not appear. Entries that show only a call come without a potency. The source made the active and inactive calls. Unless noted, calls come from the whole dose curve; as a rule, active = well fitted curve in the direction sought with a large enough effect; inconclusive = small, poorly fitted or top-dose-only effect, or another doubt; inactive = no such curve, though single readings can be large; an effect the other way counts as inactive or inconclusive.
# Columns and labels:
# [1] = Primary qHTS for inhibitors of La Crosse Virus (LACV) - induced cell death in SH-SY5Y cells (AID 1508616);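 note: top concentration of the series differs between compounds; higher means more rescue of cells from virus-induced death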
# How it was run: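 Cytopathicity rescue screen: compounds pinned onto SH-SY5Y cells, which are then infected with LACV (MOI 0.01) and held 6 days at 37C. Percent activity is scaled between infected DMSO control and uninfected DMSO control.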
# [2] = molecular target: Calcium and integrin-binding protein 1 (Homo sapiens) (UniProt Q99828); assay: Validation qHTS for Identification of Calcium Integrin Binding protein 1 (CIB1) Competitor (AID 1508618)
# How it was run: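 Fluorescence polarization with 1 uM CIB1-GST and 100 nM FITC-alphaIIb peptide in HEPES pH 7.4, NaCl, 5 mM CaCl2, Tween20. Compounds at up to 114 uM final, preincubated with protein 15 min; read after 15 min more at RT.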
# [3] = Primary qHTS for small molecule stabilizers of the endoplasmic reticulum resident proteome: Secreted ER Calcium Modulated Protein (SERCaMP) assay (AID 1508630)
# How it was run: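 The SH-SY5Y reporter protocol was run at 3 concentrations up to 38.3 uM (primary) or 11 concentrations (follow-up): 16 h compound, 100 nM thapsigargin for 4 h, then extracellular luciferase luminescence.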
# Papain (Carica papaya) = Papain (Carica papaya) (UniProt P00784); assay: Primary qHTS assay for inhibitors of the protease papain (AID 1645873);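 note: papain turnover of Z-FR-AMC read as the AMC fluorescence gain over 10 min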; note: potency is the fitted concentration of half-maximal effect
# [4] = molecular target: Catechol O-methyltransferase (Homo sapiens) (UniProt P21964); assay: Confirmatory Screen for Target Class Profiling of Small Molecule Inhibitors of Methyltransferases (AID 1745852; calls by dose curve); conditions: MTase-Glo luminescence, SAH detection, recombinant enzyme; measured here: COMT max response; stronger effect = lower value
# [5] = molecular target: Guanidinoacetate N-methyltransferase (Homo sapiens) (UniProt Q14353); assay: as above; conditions: MTase-Glo luminescence, SAH detection, recombinant enzyme; activity change, negative = inhibition: at 57.3 µM (top of the series)
# [6] = molecular target: Nicotinamide N-methyltransferase (Homo sapiens) (UniProt P40261); assay: as above; conditions: MTase-Glo luminescence, SAH detection, recombinant enzyme; measured here: NNMT max response; stronger effect = lower value
# [7] = molecular target: Phenylethanolamine N-methyltransferase (Homo sapiens) (UniProt P11086); assay: as above; conditions: MTase-Glo luminescence, SAH detection, recombinant enzyme; measured here: PNMT max response; stronger effect = lower value
# Phenylethanolamine N-methyltransferase (Homo sapiens), sequence (P11086 whole entry, looked up): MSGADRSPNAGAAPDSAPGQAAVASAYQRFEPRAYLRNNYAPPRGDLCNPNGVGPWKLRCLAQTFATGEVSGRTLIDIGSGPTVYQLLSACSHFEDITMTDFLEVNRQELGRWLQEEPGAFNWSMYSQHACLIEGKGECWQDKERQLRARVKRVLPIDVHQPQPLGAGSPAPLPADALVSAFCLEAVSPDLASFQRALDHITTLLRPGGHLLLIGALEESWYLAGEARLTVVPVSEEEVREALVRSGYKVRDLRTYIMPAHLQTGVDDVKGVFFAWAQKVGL
# Calcium and integrin-binding protein 1 (Homo sapiens), sequence (Q99828 whole entry, looked up): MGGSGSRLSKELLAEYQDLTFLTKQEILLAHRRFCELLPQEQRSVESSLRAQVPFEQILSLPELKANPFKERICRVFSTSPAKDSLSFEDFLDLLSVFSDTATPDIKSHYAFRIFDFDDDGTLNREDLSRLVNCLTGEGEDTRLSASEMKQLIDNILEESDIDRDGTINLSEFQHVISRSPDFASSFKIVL
# Papain (Carica papaya), sequence (P00784 whole entry, looked up): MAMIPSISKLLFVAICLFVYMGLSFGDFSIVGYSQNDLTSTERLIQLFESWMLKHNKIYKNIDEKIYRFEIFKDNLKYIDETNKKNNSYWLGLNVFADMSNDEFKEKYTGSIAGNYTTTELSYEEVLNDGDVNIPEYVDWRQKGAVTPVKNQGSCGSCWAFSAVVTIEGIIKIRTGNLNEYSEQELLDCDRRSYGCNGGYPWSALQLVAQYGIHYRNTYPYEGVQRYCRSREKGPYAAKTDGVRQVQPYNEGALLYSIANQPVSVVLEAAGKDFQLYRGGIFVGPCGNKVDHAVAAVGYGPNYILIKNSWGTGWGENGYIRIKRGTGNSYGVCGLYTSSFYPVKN
# Catechol O-methyltransferase (Homo sapiens), sequence (P21964 whole entry, looked up): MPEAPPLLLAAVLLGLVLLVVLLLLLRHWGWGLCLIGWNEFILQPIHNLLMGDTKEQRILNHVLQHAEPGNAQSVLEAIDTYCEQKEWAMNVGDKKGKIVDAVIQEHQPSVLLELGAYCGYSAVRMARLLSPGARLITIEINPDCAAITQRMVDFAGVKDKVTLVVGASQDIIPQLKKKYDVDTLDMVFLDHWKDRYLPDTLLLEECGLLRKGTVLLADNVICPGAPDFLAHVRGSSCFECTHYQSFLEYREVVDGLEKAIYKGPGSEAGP
# Nicotinamide N-methyltransferase (Homo sapiens), sequence (P40261 whole entry, looked up): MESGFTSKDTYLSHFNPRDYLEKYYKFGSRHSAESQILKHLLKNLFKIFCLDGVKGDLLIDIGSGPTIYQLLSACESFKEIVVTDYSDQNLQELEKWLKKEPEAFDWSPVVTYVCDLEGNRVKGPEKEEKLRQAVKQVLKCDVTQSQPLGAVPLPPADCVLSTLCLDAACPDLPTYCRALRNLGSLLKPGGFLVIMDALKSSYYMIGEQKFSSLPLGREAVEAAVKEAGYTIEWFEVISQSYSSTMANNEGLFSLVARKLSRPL
SMILES,Potency [1],Potency [2],Potency [3],Potency (Papain (Carica papaya)),activity [4],"activity change, negative = inhibition [5]",activity [6],activity [7]
NCC(O)(CS(=O)(=O)O)c1ccc(Cl)cc1 (stereo not drawn),inactive,inactive,inactive,inactive,–,–,–,–
CCCCCCCCCCC(C)(C)C(=O)Nc1c(OC)cc(OC)cc1OC,inactive,inactive,inactive,inactive,–,–,–,–
CC(=O)[C@H]1CCC2C3CC=C4C[C@@H](OS(=O)(=O)O)CC[C@]4(C)C3CC[C@@]21C (stereo partly drawn),inactive,inactive,inactive,28.2 µM (active),–,–,–,–
O=C(O)C1CN(CCCP(=O)(O)O)CCN1 (stereo not drawn),inactive,inactive,inactive,inactive,–,–,–,–
Cn1c(=O)[nH]c2ncn(C)c2c1=O,inactive,inactive,inactive,inactive,–,–,–,–
C[C@@H](NCCc1ccc(O)cc1)[C@@H](O)c1ccc(O)cc1,inactive,inactive,inactive,inactive,–,–,–,–
CCCCCC(O)CCCC(=O)O (stereo not drawn),inactive,inactive,inactive,inactive,–,–,–,–
Oc1ccc(Cn2cc[nH]c2=S)cc1,inactive,inactive,inactive,inactive,–,–,–,–
Cc1nc2c(OCc3ccccc3)cccn2c1CC#N,inactive,inactive,inactive,inactive,–,–,–,–
CC(C)(C)c1cc(/C=C(\C#N)C(N)=S)cc(C(C)(C)C)c1O,inactive,inactive,inactive,inactive,–,–,–,–
C=CC[C@H](N)C(=O)O,inactive,inactive,inactive,inactive,–,–,–,–
O=c1[nH]c2ccccc2c2ccccc12,inactive,inactive,inactive,inactive,–,–,–,–
Oc1cc2c(cc1O)C(c1ccccc1)CNCC2 (stereo not drawn),inactive,inactive,inactive,inactive,–,–,–,–
CC(C)[C@@H]1CC[C@@H](C)C[C@@H]1P(=O)(c1ccccc1)c1ccccc1,inactive,inactive,inactive,inactive,–,–,–,–
Cn1ccnc1,inactive,inactive,inactive,inactive,–,–,–,–
O=c1onc2n1-c1cc(Br)ccc1OC2,inactive,inactive,inactive,inactive,–,–,–,–
OCC1NCC(O)C(O)C1O (stereo not drawn),inactive,inactive,inactive,inactive,–,–,–,–
COCc1nc2c([nH]1)c(=O)n(C)c(=O)n2CC(C)C,inactive,inactive,inactive,inactive,–,–,–,–
CNCCc1cnc(CCC(c2ccccc2)c2ccccc2)[nH]1,inactive,inactive,inactive,inactive,-11%,3.35%,-32.7%,-3.25%
CN(C)C(=O)/N=N/C(=O)N(C)C,inactive,inactive,inactive,inactive,-3.94%,0.919%,-6.49%,-4.1%
